aSyn UTR act – Activators via SNCA 5'UTR binding, MLPCN | hit rate 7.1% among 300,000 | alpha-synuclein 5'UTR reporter, activators screen | activity score, % (tested at 7.5 µM), hits read low; in the data active means activity score below about -60%
Of the large screens only hits and unclear results are named; the others gave an inactive call. These entries were drawn from the full list.

O=C(N/N=C/c1ccc(OC(=O)c2ccco2)cc1)c1ccccn1	aSyn UTR act -123
CCC(=O)NNc1nc2c(C)cc(C)cc2s1	aSyn UTR act -63.2
OCc1ccc(N=Nc2ccccc2)cc1	aSyn UTR act -84
COc1ccc2nc(C)cc(SCC(=O)N/N=C/c3cccc4ccccc34)c2c1	none
Cc1cccc(-n2c(C)cc(C(=O)NC3CCCCC3)c2C)c1	aSyn UTR act -76
COc1ccccc1OCC(=O)NC1CCCCCC1	aSyn UTR act -76
CCC(C)NC(=O)c1cn(-c2cccc(C)n2)cn1 (stereo not drawn)	aSyn UTR act -110.5
CCOC(=O)Cc1csc(NC(=O)c2c(O)c3ccccc3n(CC(C)C)c2=O)n1	none
COc1ccc(C(=O)Nc2cnc(NC(=O)c3cccs3)cc2C)cc1	aSyn UTR act -83
CN1c2ccsc2/C(=N/Nc2ccc(F)cc2)CS1(=O)=O	aSyn UTR act -187.0
C/C(=N\Nc1nc(C)c(C)s1)c1ccc([N+](=O)[O-])cc1	aSyn UTR act -130.0
COC(=O)c1ccc(C(=O)NC(=S)Nc2nc3c(s2)CCCC3)cc1	aSyn UTR act -66
Cc1cc(C2=NNC(=NC3CC3)SC2)c(C)n1-c1ccccc1F	none
O=c1c2ccccc2ncn1CCCOc1ccccc1[N+](=O)[O-]	aSyn UTR act -150
COc1ccc(C2=Nn3c(nnc3-c3ccncc3)SC2)cc1OC	none
BrCCOCCOc1ccc2ccccc2c1	aSyn UTR act -130
Cn1nc(C(=O)NC2CCCCC2)c2c1-c1ccccc1SC2	aSyn UTR act -98
Cc1ccc(C)c(OCC(=O)O/N=C(\N)c2ccccn2)c1	aSyn UTR act -131
c1cncc(Nc2nc(-c3cccnc3)cs2)c1	aSyn UTR act -72
CCc1ccc(NC(=S)Nc2cccc3cnccc23)cc1	aSyn UTR act -87
Cc1cc(C(=O)NCCC2=CCCCC2)no1	aSyn UTR act -81
CN(C)c1ccc(C(=O)c2ccc(N(C)C)c(N)c2)cc1N	aSyn UTR act -74
CN(C)c1ccc2c(c1)OC(N)=C(C#N)C2c1cccc(F)c1 (stereo not drawn)	none
O=C(NC(=S)Nc1ccc(N2CCCCC2)cc1)c1cccs1	aSyn UTR act -104
COc1ccccc1Nc1nnc(SCC(=O)N2CCCC2)s1	aSyn UTR act -77.0
Nc1ccccc1Nc1cc(-c2ccccc2)[nH]n1	aSyn UTR act -170.7
Cc1nc2cc3ccccc3cc2c(=O)[nH]1	aSyn UTR act -112
Cc1ccc2nc3sc(C(=O)NCc4ccco4)c(N)c3cc2c1	aSyn UTR act -126.5
Cc1nc(SCc2cccc(C(=O)O)c2)nc2c1CCCC2	none
COc1ccc(-c2cc(C(=O)N3CCCc4ccccc43)no2)cc1	aSyn UTR act -107
CC(C)(C)C(=O)/C(=C/c1ccc(Cl)cc1)n1cncn1	aSyn UTR act -173
Cc1ccc(C)c(NC(=S)NNC(=O)c2sccc2C)c1	aSyn UTR act -69.0
Cc1cc(N(C)/N=C/c2ccccc2)nc(-c2ccccc2O)n1	aSyn UTR act -119
N/N=C(/Cc1nc2ccccc2[nH]1)c1ccc([N+](=O)[O-])cc1	aSyn UTR act -75
COc1cc(CNc2ccc(NC(C)=O)cc2)ccc1OCc1ccccc1C	aSyn UTR act -122
O=C(COC(=O)c1ccccc1-n1cnnn1)c1ccc(F)cc1	aSyn UTR act -145
CCC(C)c1ccc(NC(=O)c2cccnc2)cc1 (stereo not drawn)	aSyn UTR act -268.5
CC1CCCC(C)N1C(=O)c1cc(-c2ccc(Cl)c(Cl)c2)on1 (stereo not drawn)	aSyn UTR act -173
CCOc1cc(/C=C2\CN(CC)C/C(=C\c3ccc(O)c(OCC)c3)C2=O)ccc1O	none
CC(C)(C)N=C1NN=C(c2ccc(Cl)cc2)CS1	aSyn UTR act -108.5
CCn1c(SCC(=O)c2cc(C)n(CC3CCCO3)c2C)nc2ccccc21 (stereo not drawn)	aSyn UTR act -118.8
COc1ccc(Cc2nnc(N/N=C/c3ccc(O)cc3)[nH]c2=O)cc1OC	none
COc1ccc2[nH]c(=O)c(CNc3ccccc3C)cc2c1	aSyn UTR act -94
COc1cccc(CCNC(=O)c2ccc(C#N)cc2)c1	aSyn UTR act -63
COC(=O)c1ccc(C(=O)OC)c(NC(=O)Nc2ccc3c(c2)OCO3)c1	aSyn UTR act -124
Cc1cccc(-c2nnc(SCC(=O)N3CCOCC3)o2)c1	aSyn UTR act -70
CC(Oc1cccc(Cl)c1)C(=O)Nc1nc(-c2ccccn2)cs1 (stereo not drawn)	none
O=C(Nc1nc(COc2ccccc2)cs1)C12CC3CC(CC(C3)C1)C2	aSyn UTR act -147
Cc1ccc2c(C(=O)CSc3ccccc3)c(C)[nH]c2c1	aSyn UTR act -109
Oc1[nH]c2ccccc2c1C=Nc1ccc2c(c1)OCCO2	aSyn UTR act -76
CC(=O)Nc1nc(COc2ccccc2)cs1	aSyn UTR act -137
CCCCc1nc2cc(C(=O)N3CCCC3)ccc2o1	aSyn UTR act -90
CC(C)=C(NC(=O)c1ccccc1)C(=O)N/N=C/c1ccc(O)cc1	aSyn UTR act -128
COc1cccc(COc2ccc3c(C)c(Cc4ccccc4)c(=O)oc3c2)c1	aSyn UTR act -66.9
N/C(Cc1nc(-c2ccc(Cl)cc2)cs1)=N/O	aSyn UTR act -67.3
CCNc1nc(N)nc(Oc2ccc(C(=O)OC)cc2)n1	aSyn UTR act -71
CC(=O)c1c(C)[nH]c(C(=O)Nc2ccccn2)c1C	aSyn UTR act -80
CCCCNC(=O)c1cc(-c2ccc3c(c2)OCO3)on1	aSyn UTR act -66
Cc1ccc(NC(=O)CCn2nnc3ccccc32)cc1	aSyn UTR act -84
COc1ccc2c(c1)C1=NN(/C(C)=C/C(C)=O)C(c3cccc(F)c3)C1CC2 (stereo not drawn)	aSyn UTR act -64
Cc1cc(/C=C(\C#N)C(=O)NCc2ccco2)c(C)n1C1CCCC1	aSyn UTR act -137
[O-][n+]1c2c(nc3c1-c1ccccc1C3O)CCCC2 (stereo not drawn)	aSyn UTR act -77
O=C(Nc1ccc(N2CCOCC2)cc1)c1cnccn1	none
O=c1c2ccc([N+](=O)[O-])c3cccc(c32)c2nc3ccccc3n12	none
CCOc1ccc(NC(c2ccccn2)c2oc(CO)cc(=O)c2O)cc1 (stereo not drawn)	aSyn UTR act -104
Fc1ccccc1Nc1n[nH]c(=S)s1	aSyn UTR act -64
COCc1cc(C)nc2sc(C(=O)Nc3ccccc3F)c(N)c12	aSyn UTR act -82
CC(C)(O)c1cc(=O)sc2nc3ccccc3n12	aSyn UTR act -103
CC(C)c1cc(C(=O)Nc2cccnc2)no1	aSyn UTR act -84.8
O=C1N=C(N2CCOCC2)SC1=C1CCCCC1	aSyn UTR act -85
Fc1ccccc1CSc1nnc(-c2cccs2)o1	aSyn UTR act -127.8
O=C1SC(SC(=Nc2ccccc2)Nc2ccccc2)C(=O)N1c1ccccc1 (stereo not drawn)	aSyn UTR act -132.3
NC1=NC(=O)/C(=C\C=C\c2ccccc2)S1	aSyn UTR act -73
O=C(Nc1ccc(Cl)cn1)c1ccccc1[N+](=O)[O-]	aSyn UTR act -77
Cc1cc(=O)oc2cc(NC(=O)c3cccc(S(C)(=O)=O)c3)ccc12	aSyn UTR act -97
Cc1cc(C)c2nc(NC(=O)c3cc(C)on3)sc2c1	aSyn UTR act -89.5
COc1ccc(C(=O)Nc2cccc3c2CCCC3)cc1	aSyn UTR act -132
COc1ccc(-c2noc(-c3ccc4c(c3)OCO4)n2)cc1	aSyn UTR act -72
CCOc1ccc(C(=O)Nc2cccc(-c3ccc(N4CCOCC4)nn3)c2)cc1OCC	aSyn UTR act -69
COc1ccc(/C=N/NC(=O)c2ccoc2C)cc1OC	aSyn UTR act -73
COc1ccccc1-c1nnc(SCc2nc3ccccc3s2)n1C	aSyn UTR act -109
COc1cc(-c2onc3ccc(Br)cc23)cc(OC)c1OC	none

Assay outcomes: PubChem, Broad Institute
